# Laboratory results reported in the supplement of paper PMC9950053.
# Structures can show the parent of a compound that is named as a salt.
# Test system: Danio rerio larvae (5 dpf)
# Experiment: combined upward orientation toward moving lines (periods 7-14) minus DMSO control (percentage points); higher = more orientation with moving lines than DMSO larvae
# Settings: 10 µM; exposure time: 3 h pre-incubation + 3 h imaging
# Protocol: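 Wild-type 5 dpf zebrafish larvae (n=48 per drug, 96-well plates, 28.5 °C) were exposed to Tocris FDA-approved library compounds at 10 µM (0.1% DMSO) for 3 h before and 3 h during imaging. Images were taken every 6 s during visual (moving coloured lines) and acoustic stimuli, and larvae were tracked with the DeepLabCut-based Z-LaP Tracker. Each behavioural measure is the treated-group mean minus the DMSO vehicle control mean (n=844), in percentage points. This mapping covers compounds with 4-character plate codes.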
row,SMILES,combined upward orientation toward moving lines
1,COc1cc2c(cc1OC)C1CC(=O)C(CC(C)C)CN1CC2 (stereo unspecified) [Tetrabenazine],-21.4
2,O=c1[nH]c2ccccc2n1C1CCN(CCCC(c2ccc(F)cc2)c2ccc(F)cc2)CC1 [Pimozide],-5.82
3,C=C1C[C@@H]2[C@H](CC[C@]3(C)C(=O)CC[C@@H]23)[C@@]2(C)C=CC(=O)C=C12 [Exemestane],1.27
4,CC[C@@H](C(N)=O)N1CCCC1=O [Levetiracetam],-2.84
5,C=CCN1C[C@H](C(=O)N(CCCN(C)C)C(=O)NCC)C[C@@H]2c3cccc4[nH]cc(c34)C[C@H]21 [Cabergoline],-13.9
6,CC(C)C[C@H]1C(=O)N2CCC[C@H]2[C@]2(O)O[C@](NC(=O)[C@@H]3C=C4c5cccc6[nH]c(Br)c(c56)C[C@H]4N(C)C3)(C(C)C)C(=O)N12 [Bromocriptine mesylate],-39
7,CC(O)(CS(=O)(=O)c1ccc(F)cc1)C(=O)Nc1ccc(C#N)c(C(F)(F)F)c1 (stereo unspecified) [Bicalutamide],-2.4
8,CCN(C)C(=O)Oc1cccc([C@H](C)N(C)C)c1 [Rivastigmine tartrate],-5.99
9,Cc1cccc([C@H](C)c2c[nH]cn2)c1C [Dexmedetomidine hydrochloride],-0.0673
10,N[C@@H]1C[C@H]1c1ccccc1 [Tranylcypromine hydrochloride],1.03
11,CN1C[C@H](C(=O)N[C@]2(C)O[C@@]3(O)[C@@H]4CCCN4C(=O)[C@H](Cc4ccccc4)N3C2=O)C[C@@H]2c3cccc4[nH]cc(c34)C[C@H]21 [Dihydroergotamine mesylate],-20.6
